3T3 cytotox = cytotoxic compounds in NIH 3T3 cells; NIH 3T3 viability, CellTiter-Glo ATP luminescence, 48-72 h; Potency, µM (series often up to 96.7 µM), inactives show at the top dose activity change, negative = cytotoxicity, usual class: inhibitors; 4.3% of 94,000 active; also: nearly all actives have a fitted effect of over 55% in size
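Cytotoxicity was measured by CellTiter-Glo ATP luminescence after 48 or 72 h compound exposure at 37 °C. Mouse NIH 3T3 fibroblasts were seeded at 400 cells/well and dosed by 23 nL pin transfer.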
hNpr1 antagonist = blocks ANP-stimulated signaling of human Npr1 receptor. P16066. HEK293 hNpr1 GloSensor cGMP, ANP-stimulated luminescence. Potency, µM (highest dose often 46.3 µM), for inactives: at the highest dose activity change, negative = inhibition, hits mostly inhibitors. 1.6% of 76,000 active; calls by dose curve; also: nearly all actives have a fitted effect of over 60% in size
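Compound pre-incubated 30 min at room temperature on GloSensor-loaded HEK293 cells stably carrying hNpr1 and the pGS-40F cGMP biosensor. Stimulation uses hNppA at 0.1 nM final; luminescence is taken at baseline and 20 min post-agonist.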
FLuc inh = blocks purified firefly luciferase enzyme activity | Potency, µM (titrated, usually from 115 µM), hits mostly inhibitors | AID 1347043 | purified P. pyralis luciferase, luminescence, biochemical | 2.5% of 76,000 active | P08659; also: nearly all actives have a fitted effect of over 65% in size
Target sequence (P08659 whole entry, looked up): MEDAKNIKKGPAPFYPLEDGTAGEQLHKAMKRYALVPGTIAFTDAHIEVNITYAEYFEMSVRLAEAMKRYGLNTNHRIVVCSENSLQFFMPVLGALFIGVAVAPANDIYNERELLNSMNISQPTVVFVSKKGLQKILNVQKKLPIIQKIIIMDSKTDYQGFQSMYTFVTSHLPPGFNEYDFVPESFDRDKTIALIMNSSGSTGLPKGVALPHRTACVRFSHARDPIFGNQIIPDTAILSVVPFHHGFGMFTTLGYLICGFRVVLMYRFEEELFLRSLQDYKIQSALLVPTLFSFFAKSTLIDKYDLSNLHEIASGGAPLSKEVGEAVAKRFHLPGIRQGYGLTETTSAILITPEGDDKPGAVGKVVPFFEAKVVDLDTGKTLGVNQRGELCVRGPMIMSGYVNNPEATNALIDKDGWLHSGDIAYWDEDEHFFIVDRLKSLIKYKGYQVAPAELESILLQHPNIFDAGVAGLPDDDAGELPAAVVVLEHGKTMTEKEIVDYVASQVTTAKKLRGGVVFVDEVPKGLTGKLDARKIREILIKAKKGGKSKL
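Cell-free enzyme assay, 10nM P. pyralis luciferase, luciferin and ATP each at 10uM. Inhibition profiled over a 6-point titration, read as luminescence.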
HEK cytotox = HEK 293 cell cytotoxicity; HEK 293 viability, ATP luminescence (CellTiter-Glo), 48-72 h; Potency, µM (doses to about 115 µM), inactives show top-dose activity change, negative = cytotoxicity, usual class: inhibitors; 6.6% of 94,000 active; AID 1345083; also: nearly all actives have a fitted effect of over 60% in size
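Cytotoxicity was scored by loss of ATP-coupled luminescence (CellTiter-Glo) in HEK 293 cells. Compound treatment ran 48 or 72 hr at 37 degree Celsius, 5% CO2, 95% humidity.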
Numbers without * were called inactive; i = inactive; ? = inconclusive; . = no result shown; [ ] = another dose, or the depositor's remark. Hits are enriched below; roughly 11% of the tested compounds scored in any of these assays. Unless noted, calls follow the shape of the dose curve; as a rule, active = well fitted curve in the direction sought with a large enough effect; inconclusive = small, poorly fitted or top-dose-only effect, or another doubt; inactive = no such curve, though single readings can be large; an effect the other way counts as inactive or inconclusive. % is scaled to controls: 0 for no effect and ±100 for the full control effect; potency is read from the fitted curve at half-maximal effect.

SMILES	3T3 cytotox	hNpr1 antagonist	FLuc inh	HEK cytotox
O=C(Nc1nccs1)[C@@H]1C[C@H](c2ccc(F)cc2)N(Cc2ccccc2Cl)C1	31.6µM*	-3.3%[70.6 µM]	i	?
COCC(=O)N[C@H]1C[C@@H](CO)N(Cc2c[nH]c3ccccc23)C1	-0.8%	-2.3%	i	-2.2%
CCC1(O)CCC12CCN(C(=O)CCc1ccccc1)CC2 (stereo not drawn)	-10.3%	.	.	-6.3%
O=C1c2c(nc(CNCc3cnccn3)n2Cc2ccccc2)NCCN1Cc1cccc(Cl)c1	?	-10.2%	i	?
CCOC(=O)[C@@H]1[C@@H](O)C(=O)N(Cc2ccccc2)C12CCN(C(=O)C1CCC1)CC2	?	.	.	3.0%
O=c1n(Cc2ccc3ccccc3n2)nc(C2CCNCC2)n1Cc1ccccc1	-11.1%	5.4%	i	-8.5%
CNC(=O)c1cc(C2CC2)nc2onc(C3CCN(C(=O)c4ccccc4)CC3)c12	-28.3%	.	.	-4.1%
O=C(NCCCc1ccccn1)c1ccc2nc(-c3ccc(F)cc3)cn2c1	?	-13.5%	?	44.7µM*
O=C(NC1CCCN(c2ccc3nnc(-c4ccccc4)n3n2)C1)c1ccccc1 (stereo not drawn)	28.2µM*	.	.	35.5µM*
COc1ccccc1CN1CC(c2noc(-c3cc(C)cc(C)c3)n2)CC1=O (stereo not drawn)	?	4.2%	i	44.7µM*
COC[C@@H]1CN(Cc2ccc(OC)c(OC)c2)C[C@H]1c1ccncc1	-28.7%	0.2%	i	?
Cn1ncc2c(C(=O)NCCc3c[nH]c4ccccc34)cc(-c3ccc(C(F)(F)F)cc3)nc21	39.8µM*	.	.	?
CC(NC(=O)c1ccc(-c2ccc(N3CCCCCC3)nc2)cc1)c1cccnc1 (stereo not drawn)	25.1µM*	?	?	?
CNC1CNC(=O)c2cc(-c3ccc(OC)cc3)nn21 (stereo not drawn)	i	1.5%	?	i
CC(C)(C)c1cc(C[C@H]2CNCC[C@H]2CC(=O)Nc2ccccc2)no1	112µM*	-16.5%[70.6 µM]	i	?
COc1ccccc1CC(=O)Nc1cnc(-c2cccc(Cl)c2)nc1	?	-18.9%	12.6µM*	?
COc1ccc(C(=O)N2CCC(N3CC(OCC4CC4)C34CCOCC4)CC2)cc1F (stereo not drawn)	-8.4%	.	.	1.6%
CCC1=C(C(=O)OC)C(c2ccccc2OC)N2C(CC(=O)NCC3CCCO3)=CSC2=N1 (stereo not drawn)	-4.4%	-22.0%	i	-13.7%
c1ccc(CN2CCNc3cnc(Nc4ccncn4)cc3C2)cc1	?	-1.9%[70.6 µM]	i	?
Cc1nc(C)c(C(=O)NCCc2ncc(C)n2C2CCCC2)s1	-22.3%	.	.	-27.9%
O=C1C(N2CCN(S(=O)(=O)c3ccc(F)cc3F)CC2)CCN1Cc1ccccn1 (stereo not drawn)	-22.7%	13.1%	i	1.5%
CCN1c2cc(C(=O)N3CCN(c4ccccc4)CC3)ccc2C(=O)N2CCCCCC21 (stereo not drawn)	-23.2%	0.0%	i	28.2µM*
O=C(NCC1CCCCC1)C1CCCN1C(=O)c1cccc(-c2cccnc2)c1 (stereo not drawn)	-23.6%	.	.	-11.1%
O=[S+]([O-])(Nc1ccccc1)c1ccc2c(c1)OCCN(Cc1ccccn1)C2	?	-23.8%[70.6 µM]	i	70.8µM*
COc1ccc(-c2nnc(C[C@@H]3C[C@@H](C(C)C)[C@H](CO)C=C3C)o2)cc1	?	-1.9%[70.6 µM]	i	39.8µM*
SMILES	3T3 cytotox	hNpr1 antagonist	FLuc inh	HEK cytotox
COc1ccccc1Nc1ccnc(N2CCCC(C(=O)NCCc3ccccc3)C2)n1 (stereo not drawn)	15.8µM*	.	.	?
O=C(c1ccccn1)N1CCc2nc(C3CC3)nc(-c3ccc(Cl)cc3)c2C1	31.6µM*	.	.	-5.1%
CCCN1C(=O)Cc2cc(C(=O)N3CCN(c4ccccc4Cl)CC3)ccc21	?	-2.0%	i	?
Cc1nn(Cc2ccccc2)c(C)c1[C@@H]1C=C[C@@H](NC(=O)c2cccs2)C1	?	-5.9%[70.6 µM]	i	?
Cc1cccc(N2CCN(C(=O)CCc3ccnc(N4CCCC4)c3)CC2)c1	-22.3%	-14.6%	i	?
COc1ccccc1NC(=O)CC1CCCN(c2cnn(CC3CC3)c(=O)c2)C1 (stereo not drawn)	35.5µM*	-20.4%	i	1.3%
CC[C@H]1CN(S(=O)(=O)c2c(C)noc2C)CC[C@H]1CC(=O)NCc1cccc2ccccc12	?	-19.3%	i	22.4µM*
Cc1ccc([S+](=O)([O-])N2CCN(C(=O)c3nc4cccnc4n(CCc4ccccc4)c3=O)CC2)cc1	-22.0%	.	.	?
CC1=C[C@@H](CNC(=O)CN(C)C)[C@H](C(C)C)C[C@H]1Cc1nc2ccc(C)cc2[nH]1	79.4µM*	-3.9%[70.6 µM]	i	?
O=C1Nc2ccccc2C12CCN(Cc1cccc3ccccc13)C2 (stereo not drawn)	79.4µM*	.	.	79.4µM*
COc1ccc(-c2nc(C)nc3c2CCN(Cc2cccc4ccccc24)CC3)cc1	?	2.6%	i	39.8µM*
CC(C)(C)CC(=O)Nc1cnc(-c2cccc(Cl)c2)nc1	31.6µM*	3.98µM*	0.251µM*	35.5µM*
COc1ccc(-c2ccc3ncc(Nc4ccc5c(c4)OCO5)n3n2)cn1	?	-13.4%[70.6 µM]	i	?
COCc1ccc(C(=O)N2CCCC(CCc3cccc(OC)c3)C2)o1 (stereo not drawn)	?	1.1%	i	79.4µM*
CCC(CC)C(=O)N1CC[C@H]2NC(=O)N(c3ccc(C(C)C)cc3)C(=O)[C@H]21	4.1%[174 µM]	-11.0%[70.6 µM]	i	?
O=C(C1CC1)N1CCCN(CCc2ccccc2)c2ccccc21	31.6µM*	-14.5%	i	?
O=[S+]1([O-])NC2(CCN(Cc3cccc4ccccc34)C2)CNc2ccccc21 (stereo not drawn)	?	?	i	39.8µM*
COc1ccc(C2Cn3nnc(C(=O)N4CCC(C(=O)NCCC5=CCCCC5)CC4)c3CO2)cc1 (stereo not drawn)	i	3.3%	i	3.9%
Cc1ccc(C2Cn3nnc(C(=O)N4CCC(C(=O)NCc5ccco5)CC4)c3CO2)cc1 (stereo not drawn)	i	4.7%	31.6µM*	2.6%
COc1ccc(NC(=O)Cn2c(-c3ccc(F)cc3)nc(C)cc2=O)cc1OC	?	-10.6%	i	?
O=C(c1ccc(F)cc1)N1Cc2[nH]cnc2C[C@H]1c1nc(-c2ccc(Cl)cc2)no1	?	-20.8%[70.6 µM]	i	?
Cc1ccc(-c2cc(C(=O)NCCN3CCN(C)CC3)n(C)c2)cc1	?	-13.1%	i	?
COc1ccc(F)cc1-c1cccc(C(=O)NCC(=O)NCCc2cccc(F)c2)c1	?	.	.	39.8µM*
O=C(NCC1CCN(c2cc(-c3ccccc3)[nH]n2)CC1)c1ccc2nc[nH]c2c1	?	-1.6%	?	3.0%
C[C@@H](NC(=O)N1CCOC[C@H]1c1ncc(-c2ccc(Cl)cc2)[nH]1)c1ccccc1	100µM*	-20.0%[70.6 µM]	i	?
O=[S+]1([O-])NCC2(CCN(Cc3ccc(OC(F)(F)F)cc3)CC2)Nc2ccccc21	?	1.5%	i	39.8µM*

Screening data from PubChem BioAssay.
